The values that follow come from ChEMBL document CHEMBL3988442, “University of Dundee, Small-Polar-MMV Screening Library” (2021).

For some assays here: Entries with a potency or affinity are not part of this list.

Set-up in all cases: scale not given: direction of the effect not stated beside the values
For test [1], the target named is Protein translocase subunit SecA (Escherichia coli (strain K12)) (UniProt P10408). The test is described as follows: Assay to Identify E. coli SecA ATPase Inhibitors. It is filed as functional. Particulars: 30 µM.
Test [2] deals with T1, Ubiquitin-activating enzyme e1, putative (Leishmania donovani (strain BPK282A1)) (UniProt E9BSI1).
T1 sequence (whole entry): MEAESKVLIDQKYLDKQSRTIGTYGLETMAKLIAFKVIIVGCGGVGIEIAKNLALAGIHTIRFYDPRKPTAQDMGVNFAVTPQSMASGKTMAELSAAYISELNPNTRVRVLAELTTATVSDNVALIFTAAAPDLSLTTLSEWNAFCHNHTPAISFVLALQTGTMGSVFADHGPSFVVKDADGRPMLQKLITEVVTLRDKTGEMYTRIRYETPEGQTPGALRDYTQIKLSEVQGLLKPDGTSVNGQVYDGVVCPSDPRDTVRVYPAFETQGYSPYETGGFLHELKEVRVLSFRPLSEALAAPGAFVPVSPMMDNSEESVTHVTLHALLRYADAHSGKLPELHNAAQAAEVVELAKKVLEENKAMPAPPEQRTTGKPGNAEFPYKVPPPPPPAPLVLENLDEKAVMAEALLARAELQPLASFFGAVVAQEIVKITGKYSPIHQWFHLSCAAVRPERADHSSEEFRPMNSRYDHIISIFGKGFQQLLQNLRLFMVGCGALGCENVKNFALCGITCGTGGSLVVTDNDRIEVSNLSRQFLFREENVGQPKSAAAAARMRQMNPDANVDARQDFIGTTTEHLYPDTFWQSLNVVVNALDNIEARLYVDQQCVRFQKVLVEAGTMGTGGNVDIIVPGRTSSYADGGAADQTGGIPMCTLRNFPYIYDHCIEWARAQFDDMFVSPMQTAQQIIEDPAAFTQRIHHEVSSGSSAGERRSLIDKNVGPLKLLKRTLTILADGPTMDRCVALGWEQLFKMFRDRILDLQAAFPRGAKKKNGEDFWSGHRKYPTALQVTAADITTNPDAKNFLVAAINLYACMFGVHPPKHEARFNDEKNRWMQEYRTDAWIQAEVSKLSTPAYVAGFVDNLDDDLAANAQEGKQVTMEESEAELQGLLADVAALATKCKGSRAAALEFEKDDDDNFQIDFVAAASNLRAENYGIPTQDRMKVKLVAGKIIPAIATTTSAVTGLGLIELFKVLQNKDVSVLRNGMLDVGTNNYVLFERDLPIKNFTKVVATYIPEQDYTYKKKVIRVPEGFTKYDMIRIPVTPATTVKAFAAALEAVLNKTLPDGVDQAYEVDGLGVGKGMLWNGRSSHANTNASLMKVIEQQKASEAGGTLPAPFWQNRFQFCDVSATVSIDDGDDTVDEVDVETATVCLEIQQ
Nature of the test: Leishmania donovani Ubiquitin Activating Enzyme (LdE1). Particulars: 30 µM. The format is functional.

Test [3] concerns the target AMP-activated protein kinase, AMPK (Homo sapiens) (UniProt P54646+O43741+P54619+Q9UGJ0+Q9Y478+Q13131+Q9UGI9). Nature of the test: AMP-dependent Kinase enzyme assay. An in vitro enzyme assay that detects ADP turnover that is directly proportional to AMPK activity. This uses naive AMPK that is activated during the assay with MK-8722. The format is functional. Particulars: 30 µM.

Test [4] deals with Sialic acid-binding Ig-like lectin 9 (Homo sapiens) (UniProt Q9Y336). The test is described as follows: Hs-Siglec9 ALPHAscreen SOP 20170721. Particulars: 10 µM.
The subject of test [5] is Trypanosoma cruzi. Nature of the test: Trypanosoma cruzi phosphomannomutase and mannose-1-phosphate guanylyltransferase assay. Particulars: 10 µM. The format is functional.
Test [6] has as its target T2, Arginase-2, mitochondrial (Homo sapiens) (UniProt P78540).
T2 sequence (whole entry): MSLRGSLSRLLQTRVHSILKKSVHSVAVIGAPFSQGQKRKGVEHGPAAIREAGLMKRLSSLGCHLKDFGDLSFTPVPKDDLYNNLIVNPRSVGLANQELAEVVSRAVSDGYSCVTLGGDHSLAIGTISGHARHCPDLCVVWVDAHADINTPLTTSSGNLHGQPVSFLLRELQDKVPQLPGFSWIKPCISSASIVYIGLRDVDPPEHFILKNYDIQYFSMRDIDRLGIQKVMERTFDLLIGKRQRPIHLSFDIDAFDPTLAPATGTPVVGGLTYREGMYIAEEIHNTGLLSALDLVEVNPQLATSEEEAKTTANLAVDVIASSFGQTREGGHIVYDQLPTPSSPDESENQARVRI
Nature of the test: in vitro enzyme assay to detect the production of urea directly proportional to the activity of Arginase II. Note: in the data most compounds retested in dose-response had high values. It is filed as functional. Conditions: 33.3 µM.

The target in test [7] is T3, Proteasome subunit beta (Trypanosoma cruzi) (UniProt O96673).
T3 sequence (whole entry): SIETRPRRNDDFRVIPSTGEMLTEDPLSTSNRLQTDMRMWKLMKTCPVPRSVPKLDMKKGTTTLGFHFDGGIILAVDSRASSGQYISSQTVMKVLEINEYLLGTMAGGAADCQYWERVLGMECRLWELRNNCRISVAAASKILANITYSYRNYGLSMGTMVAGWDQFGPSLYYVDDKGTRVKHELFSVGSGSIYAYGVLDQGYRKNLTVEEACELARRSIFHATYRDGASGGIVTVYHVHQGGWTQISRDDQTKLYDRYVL
Nature of the test: Trypanosoma cruzi proteasome chymotrypsin-like activity (TcProtChymo) assay. Note: in the data most compounds retested in dose-response had high values. The format is functional. Particulars: 9.37 µM.

The species named for test [8] is Homo sapiens. Nature of the test: To identify inhibition of the IFN signalling (Jak-Stat) pathway via expression of an eGFP reporter gene under the control of an IFN-stimulated response element (ISRE) containing MxA promoter. The format is functional. Conditions: 30 µM. In general terms: A reporter such as luciferase makes a cellular process visible.
For test [9], the target named is T4, Tyrosyl-tRNA synthetase, putative (Trypanosoma cruzi (strain CL Brener)) (UniProt Q4DSP6).
T4 sequence (whole entry): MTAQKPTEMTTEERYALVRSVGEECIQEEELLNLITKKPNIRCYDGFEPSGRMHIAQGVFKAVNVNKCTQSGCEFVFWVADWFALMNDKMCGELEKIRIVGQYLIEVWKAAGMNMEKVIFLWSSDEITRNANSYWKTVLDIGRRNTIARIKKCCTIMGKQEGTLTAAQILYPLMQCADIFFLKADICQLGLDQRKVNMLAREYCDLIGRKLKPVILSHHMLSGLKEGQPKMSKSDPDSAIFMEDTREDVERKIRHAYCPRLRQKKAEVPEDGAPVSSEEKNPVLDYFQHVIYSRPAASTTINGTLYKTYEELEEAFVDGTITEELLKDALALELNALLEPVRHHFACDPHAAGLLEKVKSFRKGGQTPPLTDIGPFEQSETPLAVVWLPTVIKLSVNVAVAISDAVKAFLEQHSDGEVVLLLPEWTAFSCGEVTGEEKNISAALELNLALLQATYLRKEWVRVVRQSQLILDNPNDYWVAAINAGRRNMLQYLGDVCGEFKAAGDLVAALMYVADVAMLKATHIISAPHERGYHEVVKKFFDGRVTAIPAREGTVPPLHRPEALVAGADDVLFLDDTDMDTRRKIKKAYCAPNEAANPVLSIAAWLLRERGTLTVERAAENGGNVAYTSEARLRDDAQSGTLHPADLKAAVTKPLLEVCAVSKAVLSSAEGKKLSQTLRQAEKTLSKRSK
Nature of the test: Trypanosoma cruzi tyrosyl tRNA synthetase (TcYRS) _High Tyrosine SOP. Note: in the data most compounds retested in dose-response had high values. The format is functional. Conditions: 30 µM.

For test [10], the target named is T4, Tyrosyl-tRNA synthetase, putative (Trypanosoma cruzi (strain CL Brener)). The test is described as follows: Trypanosoma cruzi tyrosyl tRNA synthetase (TcYRS) SOP. Particulars: 30 µM. The format is functional.
Test [11] has as its target Chromo domain-containing protein 1 (Saccharomyces cerevisiae (strain ATCC 204508 / S288c) (Baker's yeast)) (UniProt P32657). Nature of the test: ScCHD-1 Enzyme Inhibition Assay. Note: in the data most compounds retested in dose-response had high values. It is filed as functional. Conditions: 30 µM.

Sequence of Chromo domain-containing protein 1 (Saccharomyces cerevisiae (strain ATCC 204508 / S288c) (Baker's yeast)) (P32657 whole entry, the tested form may be a part): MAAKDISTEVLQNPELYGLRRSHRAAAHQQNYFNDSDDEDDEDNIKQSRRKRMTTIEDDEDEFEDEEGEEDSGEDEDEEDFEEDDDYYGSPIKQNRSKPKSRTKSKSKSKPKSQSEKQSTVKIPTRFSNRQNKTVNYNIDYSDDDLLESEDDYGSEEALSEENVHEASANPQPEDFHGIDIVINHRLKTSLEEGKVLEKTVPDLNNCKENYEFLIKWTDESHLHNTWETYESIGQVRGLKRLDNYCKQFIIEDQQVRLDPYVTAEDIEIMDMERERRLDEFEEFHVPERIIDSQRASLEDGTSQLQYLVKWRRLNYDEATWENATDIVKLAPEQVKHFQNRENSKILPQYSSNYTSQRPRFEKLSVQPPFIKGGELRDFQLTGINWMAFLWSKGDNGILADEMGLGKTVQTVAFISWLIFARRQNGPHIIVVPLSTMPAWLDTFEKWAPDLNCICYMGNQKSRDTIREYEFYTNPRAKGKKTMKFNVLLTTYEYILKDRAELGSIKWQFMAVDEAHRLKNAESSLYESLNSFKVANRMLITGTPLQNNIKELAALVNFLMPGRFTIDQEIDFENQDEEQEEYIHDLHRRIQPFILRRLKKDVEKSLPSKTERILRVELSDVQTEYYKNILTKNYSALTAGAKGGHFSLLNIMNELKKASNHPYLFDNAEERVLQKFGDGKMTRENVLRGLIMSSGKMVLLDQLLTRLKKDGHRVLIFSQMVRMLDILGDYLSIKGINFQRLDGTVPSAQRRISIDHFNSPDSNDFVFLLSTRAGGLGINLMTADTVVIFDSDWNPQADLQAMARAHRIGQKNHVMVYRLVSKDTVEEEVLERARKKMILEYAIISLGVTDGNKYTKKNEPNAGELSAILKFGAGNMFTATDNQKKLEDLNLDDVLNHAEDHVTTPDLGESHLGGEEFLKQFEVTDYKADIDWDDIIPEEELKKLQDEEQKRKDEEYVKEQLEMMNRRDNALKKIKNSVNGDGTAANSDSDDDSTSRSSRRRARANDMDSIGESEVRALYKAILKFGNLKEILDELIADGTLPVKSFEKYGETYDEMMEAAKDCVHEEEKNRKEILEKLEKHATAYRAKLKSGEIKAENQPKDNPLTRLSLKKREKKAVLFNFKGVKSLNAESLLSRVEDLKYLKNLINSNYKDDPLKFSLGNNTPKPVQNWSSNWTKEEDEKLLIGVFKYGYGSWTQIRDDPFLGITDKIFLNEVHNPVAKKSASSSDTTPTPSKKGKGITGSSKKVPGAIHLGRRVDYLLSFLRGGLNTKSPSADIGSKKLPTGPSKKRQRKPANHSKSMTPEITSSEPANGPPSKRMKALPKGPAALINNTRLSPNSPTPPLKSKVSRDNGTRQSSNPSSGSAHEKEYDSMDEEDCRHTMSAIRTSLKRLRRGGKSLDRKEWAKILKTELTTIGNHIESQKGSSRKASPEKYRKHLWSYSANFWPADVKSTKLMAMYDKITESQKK
Sequence of Protein translocase subunit SecA (Escherichia coli (strain K12)) (P10408 whole entry): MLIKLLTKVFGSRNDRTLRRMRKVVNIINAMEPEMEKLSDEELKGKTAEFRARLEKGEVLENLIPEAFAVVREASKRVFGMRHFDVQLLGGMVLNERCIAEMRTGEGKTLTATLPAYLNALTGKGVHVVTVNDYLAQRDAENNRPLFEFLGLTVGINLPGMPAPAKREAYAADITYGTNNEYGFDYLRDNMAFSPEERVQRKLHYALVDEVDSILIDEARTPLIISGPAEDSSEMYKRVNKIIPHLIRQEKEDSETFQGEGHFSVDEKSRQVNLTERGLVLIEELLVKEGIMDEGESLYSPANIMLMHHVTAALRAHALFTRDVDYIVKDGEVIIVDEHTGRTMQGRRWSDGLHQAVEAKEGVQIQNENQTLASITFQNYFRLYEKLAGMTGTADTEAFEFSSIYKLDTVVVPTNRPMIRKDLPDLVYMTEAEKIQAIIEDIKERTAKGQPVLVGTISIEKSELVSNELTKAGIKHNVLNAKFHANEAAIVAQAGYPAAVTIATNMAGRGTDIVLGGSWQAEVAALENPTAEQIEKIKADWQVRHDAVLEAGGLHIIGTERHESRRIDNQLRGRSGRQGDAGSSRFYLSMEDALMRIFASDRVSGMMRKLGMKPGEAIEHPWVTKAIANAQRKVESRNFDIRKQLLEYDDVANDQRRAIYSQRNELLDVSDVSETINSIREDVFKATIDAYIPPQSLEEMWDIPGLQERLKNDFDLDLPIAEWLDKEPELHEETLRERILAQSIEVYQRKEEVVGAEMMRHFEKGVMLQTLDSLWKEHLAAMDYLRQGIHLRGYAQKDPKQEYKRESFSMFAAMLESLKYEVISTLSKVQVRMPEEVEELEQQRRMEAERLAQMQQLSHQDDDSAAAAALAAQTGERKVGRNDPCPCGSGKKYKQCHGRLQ
Sequence of Sialic acid-binding Ig-like lectin 9 (Homo sapiens) (Q9Y336 whole entry): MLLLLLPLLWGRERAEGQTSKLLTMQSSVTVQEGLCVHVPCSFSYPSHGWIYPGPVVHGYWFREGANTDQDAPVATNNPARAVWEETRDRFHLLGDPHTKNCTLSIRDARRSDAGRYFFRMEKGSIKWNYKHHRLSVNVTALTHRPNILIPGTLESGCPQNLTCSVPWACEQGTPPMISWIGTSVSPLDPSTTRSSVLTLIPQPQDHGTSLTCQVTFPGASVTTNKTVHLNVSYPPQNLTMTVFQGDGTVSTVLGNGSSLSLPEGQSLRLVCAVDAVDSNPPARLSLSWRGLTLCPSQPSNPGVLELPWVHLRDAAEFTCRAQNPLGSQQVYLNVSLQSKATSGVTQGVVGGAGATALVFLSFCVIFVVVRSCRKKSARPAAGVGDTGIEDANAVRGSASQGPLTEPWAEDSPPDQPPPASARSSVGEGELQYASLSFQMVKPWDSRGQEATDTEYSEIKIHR

As for `CC(=O)NCCC1CCCCN1S(=O)(=O)c1cccc(C#N)c1` (stereo not given), the Percent Effect was -7.77% in test [1]; 8.22% in test [2]; 1.2% in test [3]; 3.78% in test [4]; 1.98% in test [5]; -2% in test [6]. Also, the Percent Effect in [7] is 13.6%; in [8], 4.41%; in test [9] it was 2.08%; in test [10], 8.64%; in test [11], 0.784%.

As to `Cc1cc(F)c(S(=O)(=O)NCCCN2CCC(O)CC2)cc1F`, the Percent Effect is 0.398% in [1]; 5.2% in test [2]; 5.04% in test [3]; -1.8% in test [4]; -10.9% in [5]; -24.8% in [6]. The Percent Effect was 15.8% in test [7]; 19.9% in test [8]; -1.07% in [9]; 1.24% in test [10]; -1.88% in [11].

With `COc1cccc(OCC2CCCN(C(=O)c3cnc(C)nc3O)C2)c1` (stereo not given), the Percent Effect in test [1] is 0.517%; in test [2], 8.11%; in test [3], -1.51%; in test [4] it was 13.5%; in [5], 5.02%; in [6] it was 11.9%. Besides, the Percent Effect in test [7] is 7.24%; in [8] it was -19%; in test [9] it was 7.94%; in [10], 17.1%; in [11], -2.95%.

With `O=C(CN1CCOC(Cn2cccn2)C1)NCCc1ccc(F)cc1` (stereo not given), the Percent Effect in [1] is -2.6%; in test [2], 2.7%; in test [3], -6.61%; in test [4], -1.28%; in [5], -3.25%; in test [6], -0.554%. Moreover, the Percent Effect in test [7] is 7.18%; in test [8] it was 5.31%; in test [9] it was -0.99%; in test [10] it was 1.22%; in test [11], 13.8%.

`CCOCC1CN(C(=O)c2ccncc2)Cc2nn(C)cc21` (stereo not given): the Percent Effect in test [1] is 2.34%; in test [2], 16%; in test [3] it was -4.74%; in test [4], 2.25%; in [5], 0.193%; in [6], -51.1%. The Percent Effect is 9.23% in test [7]; -2.51% in [8]; 6.25% in [9]; 22.5% in [10]; -3.97% in test [11].

Turning to `Cc1ccc(Nc2nccc(C3CN(CC(N)=O)C3)n2)nc1`, the Percent Effect in test [1] is -6.39%; in [2] it was 20.3%; in [3], 2.38%; in [4], 3.4%; in [5], 7.12%; in test [6], -5.8%. The Percent Effect is 17.2% in test [7]; 10.7% in test [8]; 8.6% in [9]; 24.7% in test [10]; -14.1% in [11].

On to `Cn1cc(N2CCC(NC(=O)c3c(F)cccc3F)C2=O)cn1` (stereo not given), for which the Percent Effect in test [1] was -7.01%; in [2] it was -2.7%; in test [3] it was 0.96%; in test [4], -8.23%; in [5], -1.66%; in [6], -0.744%. For the same molecule, the Percent Effect in test [7] is 0.258%; in test [8] it was -14.2%; in test [9], 0%; in [10], 1.24%; in [11] it was 0.00639%.

As for `Cc1cc(C)n(CC(C)CNC(=O)[C@@H](C)NC(=O)OC(C)(C)C)n1` (stereo not given in full), the Percent Effect in [1] is -2.44%; in [2], 7.89%; in test [3], 3.79%; in [4], 1.85%; in test [5], 0.487%; in test [6] it was -5.92%. For the same molecule, the Percent Effect was 17.7% in test [7]; -12.5% in [8]; 4.25% in test [9]; 13% in [10]; -2.31% in test [11].

For `CC(C)c1n[nH]c(C2CN(C(=O)c3cccc4cn[nH]c34)CCO2)n1` (stereo not given), the Percent Effect in [1] was -1.73%; in [2], 7.89%; in test [3] it was 4.13%; in test [4], 11.6%; in test [5], 2.33%; in [6], 1.8%. The Percent Effect was 4.32% in test [7]; 4.21% in test [8]; 2.46% in test [9]; 6.17% in test [10]; -0.736% in test [11].

Take `O=C([C@H]1C[C@H]2OCC[C@H]2N(C(=O)C2CCOCC2)C1)N1CCCCO1`: the Percent Effect in test [1] is -5.69%; in test [2], 13.3%; in [3], -3.93%; in test [4], 1.16%; in test [5], 1.93%; in [6], -50.4%. In addition, the Percent Effect in test [7] is 2.73%; in test [8], -17.9%; in test [9], 9.38%; in [10], 22.5%; in test [11] it was -6.17%.
